# Pol beta inh: blocks human DNA polymerase beta activity; Potency, µM (highest dose often 114 µM), for inactives: top-dose activity change, negative = inhibition, hits mostly inhibitors; 340,000 compounds, 1.3% hits; AID 485314; Pol beta primer extension/strand displacement, fluorescence kinetic; P06746; also: % is scaled to controls: 0 for no effect and ±100 for the full control effect
#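 Pol beta (10 nM) and compounds were preincubated 15 min at room temperature, then 50 nM substrate (final) started primer extension/strand displacement. Reads were taken at 0 and 10 min; concentration-response data were fitted to a four-parameter Hill equation.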
# Pol eta inh: inhibitors of human DNA polymerase eta. recombinant Pol eta, fluorescent DNA replication assay. Potency, µM (top dose mostly 114 µM), without a hit: at the highest dose activity change, negative = inhibition, hits mostly inhibitors. 390,000 compounds, 1.2% hits. AID 588591; also: % is scaled to controls: 0 for no effect and ±100 for the full control effect
#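 Fluorescent replication assay: 50 nM final substrate added after a 15 min room-temperature compound preincubation with 10 nM enzyme. Signal taken at 0 min and again at 10 min.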
# TDP1 inh: blocks human tyrosyl-DNA phosphodiesterase 1; recombinant TDP1, AlphaScreen DNA substrate cleavage; 350,000 compounds, 0.28% hits; Potency, µM (highest dose often 130 µM), inactives show top-dose activity change, negative = inhibition, hits mostly inhibitors; also: % is scaled to controls: 0 for no effect and ±100 for the full control effect; nearly all actives have a fitted effect of over 40% in size
#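 Enzyme-compound mixtures sat 15 min at room temperature, followed by a 5 min reaction with 15 nM final substrate and 10 min with AlphaScreen beads. Recombinant human Tdp1 was used at 1 nM final.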
# FEN1 inhibitor: inhibitors of human flap endonuclease 1 | P39748 | Recombinant FEN1 flap cleavage, fluorescence, 15 min | Potency, µM (top dose mostly 114 µM), for inactives: at the top dose activity change, negative = inhibition, actives largely listed as inhibitors | 390,000 compounds, 0.35% hits | AID 588795; also: % is scaled to controls: 0 for no effect and ±100 for the full control effect; nearly all actives have a fitted effect of over 65% in size
#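 Concentration–response screening of FEN1 (10 nM): 15 min compound preincubation at room temperature, reaction started with 50 nM substrate and read at 0 and 15 min. Corrected, normalized data were fitted by a four-parameter Hill equation.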
# Pol iota inh: blocks human DNA polymerase iota activity; Pol iota fluorescent replication assay, 10 min; Q9UNA4; Potency, µM (highest dose often 115 µM), without a hit: top-dose activity, negative = inhibition, actives largely listed as inhibitors; 390,000 compounds, 1% hits
#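 Pol iota at 10 nM preincubated 15 min with compounds at room temperature; reaction started with fluorescent substrate, 50 nM final. Fluorescence read kinetically at 0 and 10 min; buffer-only wells as negative control.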
# Pol kappa inh: blocks human DNA polymerase kappa activity | purified Pol kappa, fluorescent DNA synthesis assay, 10 min | Q9UBT6 | AID 588579 | 400,000 compounds, 0.53% hits | Potency, µM (titrated, usually from 107 µM), without a hit: top-dose activity, negative = inhibition, most hits filed as inhibitors; also: % is scaled to controls: 0 for no effect and ±100 for the full control effect
# Target sequence (Q9UBT6 whole entry, looked up): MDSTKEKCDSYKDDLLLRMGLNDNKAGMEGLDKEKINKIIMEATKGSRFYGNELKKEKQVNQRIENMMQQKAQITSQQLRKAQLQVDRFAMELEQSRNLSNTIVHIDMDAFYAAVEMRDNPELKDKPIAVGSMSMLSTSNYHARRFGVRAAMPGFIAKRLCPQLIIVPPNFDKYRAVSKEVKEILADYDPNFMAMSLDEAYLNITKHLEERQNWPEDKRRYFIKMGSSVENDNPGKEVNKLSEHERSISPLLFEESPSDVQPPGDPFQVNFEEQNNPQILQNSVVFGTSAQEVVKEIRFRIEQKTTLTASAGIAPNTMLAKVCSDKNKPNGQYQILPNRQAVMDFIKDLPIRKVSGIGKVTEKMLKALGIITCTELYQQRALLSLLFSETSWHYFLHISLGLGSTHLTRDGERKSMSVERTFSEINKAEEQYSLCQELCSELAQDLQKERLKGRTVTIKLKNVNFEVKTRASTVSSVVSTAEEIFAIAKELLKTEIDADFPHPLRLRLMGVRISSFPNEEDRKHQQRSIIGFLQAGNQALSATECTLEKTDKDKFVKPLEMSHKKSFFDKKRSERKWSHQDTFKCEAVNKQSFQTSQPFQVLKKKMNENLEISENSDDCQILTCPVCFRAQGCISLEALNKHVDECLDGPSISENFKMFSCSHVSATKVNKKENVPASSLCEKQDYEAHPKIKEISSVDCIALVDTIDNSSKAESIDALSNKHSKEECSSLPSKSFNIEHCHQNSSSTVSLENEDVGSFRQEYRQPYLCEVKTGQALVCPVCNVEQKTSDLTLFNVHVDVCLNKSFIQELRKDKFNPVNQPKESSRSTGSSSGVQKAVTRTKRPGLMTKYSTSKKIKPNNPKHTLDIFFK
#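 Kinetic fluorescence readout at 0 and 10 min followed reaction start with substrate at 50 nM final. Beforehand, enzyme (10 nM Pol kappa) stood 15 min with compound at room temperature; buffer-only wells were negative controls.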
# * = called active by the depositor; u = inconclusive; x = not tested or not shown; [ ] = another dose, or the depositor's remark. Sampled rows, rich in hits. Any-hit rate of the full collection: about 2.4%. Calls follow the shape of the dose curve; as a rule, active = well fitted curve in the direction sought with a large enough effect; inconclusive = small, poorly fitted or top-dose-only effect, or another doubt; inactive = no such curve, though single readings can be large; an effect the other way counts as inactive or inconclusive. Potency is read from the fitted curve at half-maximal effect.
SMILES,Pol beta inh,Pol eta inh,TDP1 inh,FEN1 inhibitor,Pol iota inh,Pol kappa inh
Cc1ccccc1Cn1ccc(NC(=O)c2cc3ncc(Br)cn3n2)n1,20µM*,-3%,u,-3%,12%,-2%
COc1ccc(C2=CC3=C(Br)C(=O)C(C)(OC(=O)c4ccc(Cl)nc4)C(=O)C3=CO2)cc1 (stereo not given),50µM*,22µM*,-5%,u,10µM*,u
COc1ccc(NC(=O)COC(=O)c2cccc(S(=O)(=O)N(C)C)c2)cc1,-4%,-7%,-2%,-7%,35%,-5%
CCCC12CN3CC(C)(CN(C1)C3c1cn(CC)c3ccccc13)C2=O (stereo not given),16%,-26%,7%,-20%,22%,-20%
CCOc1cc(CNc2ccc3cn[nH]c3c2)ccc1OC,-13%,u,5%,35µM*,u,-36%
N#Cc1ccc(CSc2nnc(NC(=O)C3CC(=O)N(c4ccc5c(c4)OCCO5)C3)s2)cc1 (stereo not given),8.9µM*,-13%,-5%,15%,31%,1%
COc1cccc(/C=N/Nc2nnc(C)n2N)c1O,0%,-20%,x,-4%,4µM*,-1%
NS(=O)(=O)c1ccc(NS(=O)(=O)c2ccc(NC(=O)c3ccc(-c4ccccc4)cc3)cc2)cc1,u,u,1%,u,56µM*,u
Cc1ccc(S(=O)(=O)Oc2ccc(N=Nc3ccc(-c4ccc(N=Nc5c(O)ccc6cc(S(=O)(=O)O)cc(S(=O)(=O)O)c56)c(C)c4)cc3C)cc2)cc1,x,x,25%,x,x,x
CCOc1ccc(NC(=O)CSc2nnc3c(n2)[nH]c2ccc(S(=O)(=O)N4CCCCC4)cc23)cc1,x,x,x,2%,-15%,-37%
CC(C)(C)c1cc(-c2csc(Nc3ccccc3)[n+]2Cc2ccc(C(=O)O)cc2)cc(C(C)(C)C)c1O,-18%,32µM*,6%,u,u,0%
O=c1c2cc3c(cc2n(Cc2ccc(Cl)cc2)c(=O)n1Cc1nc(-c2ccccc2)no1)OCO3,-1%,-9%,6%,16%,89µM*,u
CC(=O)c1sc2nc(-c3ccco3)ccc2c1N,13µM*,28µM*,x,u,5µM*,79µM*
Cc1sc2ncn(CC(=O)Nc3ccc(F)cc3Cl)c(=O)c2c1S(=O)(=O)N1CCN(c2ncccn2)CC1,9%,-15%,-3%,-3%,74%,-2%
O=c1c(O)c(-c2ccc(O)c(O)c2)oc2c(OC3OC(CO)C(O)C(O)C3O)c(O)cc(O)c12 (stereo not given),x,x,9%[56.1 µM],x,x,3.2µM*
CCOC(=O)c1ccccc1NC(=O)COC(=O)CCC1CCCC1,x,u,50µM*,4%,22%,2%
CCOC(=O)/C(=C\c1cccc(O)c1)c1nc2sc(C)c(C)c2c(=O)[nH]1,-29%,-20%,0%,-6%,18µM*,-9%
O=S1(=O)N=C(Oc2ccc(Br)cc2)c2ccccc21,x,x,2%,x,x,x
C=CCn1c(COc2cccc(C)c2)nnc1SCC(=O)c1c(N)n(C)c(=O)n(C)c1=O,x,-15%,x,-3%,29%,4%
COc1ccc2c(c1)c(=O)c(S(=O)(=O)c1ccc(C)c(C)c1)cn2CC(=O)Nc1ccccc1,8%,-6%,4%,-7%,31%,-6%
CCN(c1cccc(C)c1)S(=O)(=O)c1ccc2[nH]cc(C(=O)NCCCOC)c(=O)c2c1,u,-8%,2%,-13%,-20%,-8%[60.1 µM]
CCNc1nc(NC(C)C)nc(Nn2cnnc2)n1,35µM*,-9%,-3%,-12%,118%,10%
COc1cc2c(cc1OC)C1O[C@](CCCCN3C(=O)c4ccccc4C3=O)(C2)Oc2c1c(=O)oc1ccc(F)cc21,3.5µM*,x,x,x,x,x
COc1ccc(CNC(=O)CSc2ncc3c(n2)-c2ccc(Cl)cc2N(Cc2ccc(F)cc2)S3(=O)=O)cc1OC,-1%,-4%,3%,17%,14%,2%
Cc1cc(NS(=O)(=O)c2ccc(NC(=O)CCCOc3ccccc3C)cc2)nc(C)n1,-13%,79µM*,x,0%,10µM*,-21%
SMILES,Pol beta inh,Pol eta inh,TDP1 inh,FEN1 inhibitor,Pol iota inh,Pol kappa inh
CC(C)(C)N1C(=O)Cc2c1nc(N)c1c(N)nc(N3CCCCC3CO)c(C#N)c21 (stereo not given),0%,u,5%,-3%,20µM*,-10%
CNC(=S)N/N=C/c1c(Cl)cccc1Cl,95%,-3%,1%,1%,9%,8%
Cc1cc(-c2ccccc2)nc2c(Br)c(C(=O)O)nn12,x,7.9µM*,x,u,11µM*,79µM*
CCc1ccc(-n2nc3ccc(NC(=O)c4cc(Cl)c(OC)c(Cl)c4)cc3n2)cc1,0%,-16%,1%,1%,17%,-25%
O=C(O)/C(CC(=O)c1ccc(Cl)cc1)=N/Nc1ccc([N+](=O)[O-])cc1[N+](=O)[O-],u,89µM*,x,-15%,u,u
O=C(O)c1cccc(S(=O)(=O)Nc2cccc(S(=O)(=O)N3CCCC3)c2)c1,x,u,-14%,-1%,-17%,-13%
COc1ccc2c(c1)c1c(c(=O)n(-c3cccc(Cl)c3)c(=O)n1C)n2C,3%,-7%,0%,13%,-12%,-2%
N/C(=N\OC(=O)c1ccc(Br)cc1)c1cccc([N+](=O)[O-])c1,18µM*,1%,x,0%,u,-9%
COc1ccc2[nH]c(=O)c(C(=O)O)cc2c1,u,-22%,5%,1%,103%,1%
COc1ccc(C(=O)CSc2nnc(-c3ccco3)c(-c3ccco3)n2)cc1,13µM*,13µM*,-3%,u,u,-75%
C1=Cc2ccccc2/C1=C\c1cc2c3c(c1)CCCN3CCC2,x,x,x,-31%,-12%,-8%
COc1ccc(-n2c(C)cc(/C=N/Nc3nnc(C)n3N)c2C)cc1,-28%,-9%,6%,-13%,22µM*,-16%
COC(=O)c1cccc(NC2=NS(=O)(=O)c3ccccc32)c1,-1%,-19%,5%,10%,5%,-3%[60.1 µM]
CCc1ccc(C(=O)c2cn(CC(=O)Nc3cc(OC)ccc3OC)c3ccc(Cl)cc3c2=O)cc1,3%,-10%,6%,15%,28%,-2%
CSc1nsc(SCC(=O)Nc2ccc(NC(C)=O)cc2)n1,37%,-26%,2%,9%,45%,-10%
CN(C)Cc1cc(O)c(CN(C)C)cc1O,10µM*,79µM*,u,u,7.1µM*,16µM*
COc1ccc(OC)c(-c2nnc3n2N=C(c2ccc(OC)c(OCC4CC4)c2)CS3)c1,x,6%,8%,-10%,-5%,u
CCOc1cc(N2CCOCC2)c(OCC)cc1NC(=O)c1oc2ccccc2c1C,51%,-14%,-5%,0%,23%,1%

# Compound activity from PubChem BioAssay.
